According to PubChem BioAssay (NCATS):
Inconclusive results are not listed. Active and inactive are the calls of the source. Unless noted, calls come from the whole dose curve; as a rule, active = well fitted curve in the direction sought with a large enough effect; inconclusive = small, poorly fitted or top-dose-only effect, or another doubt; inactive = no such curve, though single readings can be large; an effect the other way counts as inactive or inconclusive.

Key:
[1] = Counterscreen for APE1 Inhibitors: Fluorescent Dye Displacement Validation Assay (AID 1707);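 note: plate controls were ThO with dsDNA and no compound for no effect and ThO without dsDNA for full effect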
Method in brief: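 Thiazole Orange displacement from dsDNA: 250 nM ThO with 50 nM TAMRA-labelled abasic-site (tetrahydrofuran) duplex in 50 mM Tris-HCl pH7.5, 50mM NaCl, 2 mM MgCl2, 0.01% Tween-20. Loss of endpoint fluorescence (ex 480 nm, em 540 nm) flags DNA binders.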

[2] = target: Endonuclease 4 (Escherichia coli (strain K12)) (UniProt P0A6C1); test: Counterscreen for APE1 Inhibitors: qHTS Validation Assay for Inhibitors of Endonuclease IV (AID 1708); note: % is set by controls: 0 for no effect and ±100 for the full control effect
Method in brief: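 2 nM enzyme was preincubated with compounds for 15 min at room temperature in 50 mM Tris-HCl pH 7.5, 50 mM NaCl, 2 mM MgCl2, 1 mM DTT, 0.01% Tween-20. 50 nM THF-abasic TAMRA/BHQ-2 duplex substrate started the reaction.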

[3] = qHTS for differential inhibitors of proliferation of Plasmodium falciparum line 7G8 (AID 1815);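 note: parasite growth measured after three days of incubation; plate controls were vehicle wells for no effect and reference inhibitor wells for full effect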
[4] = qHTS for differential inhibitors of proliferation of Plasmodium falciparum line 3D7 (AID 1876);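 note: parasite growth measured after three days of culture; 0% = vehicle wells and -100% = reference inhibitor wells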
[5] = qHTS for differential inhibitors of proliferation of Plasmodium falciparum line D10 (AID 1877);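 note: parasites grown with compound for 72 h before DNA staining; plate controls were vehicle wells for no effect and reference inhibitor wells for full effect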
[6] = qHTS for differential inhibitors of proliferation of Plasmodium falciparum line HB3 (AID 1886); details: Potency: Plasmodium falciparum HB3 proliferation inhibition;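 note: parasites grown with compound for 72 h before SYBR Green readout; plate controls were vehicle for no effect and reference inhibitor for full effect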
[7] = qHTS Assay for Modulators of Human Peripheral Myelin Protein 22 (PMP22) Expression/Activity (AID 1967; active = well fitted curve in the direction sought with a large enough effect in the signal ratio; the % refers to the signal ratio;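 note: 0% = untreated cells and 100% end not stated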)
Method in brief: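 Quantitative HTS in a mouse Schwann cell line expressing dual click beetle luciferases: Pmp22 promoter (green) and control EF-alpha promoter (red). After 24h treatment, corrected green/red signal ratio gave %Activity relative to untreated cells.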

[8] = target: ATP-dependent DNA helicase Q1 (Homo sapiens) (UniProt P46063); test: qHTS Validation Assay for Inhibitors of RecQ-Like Dna Helicase 1 (RECQ1) (AID 2353);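 note: plate controls were DMSO vehicle for no effect and enzyme-free control for full effect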
Method in brief: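 50 nM RECQ1T1 preincubated 15 min with compound in Tris pH 8.0 buffer with MgCl2, DTT, Tween-20 and 2.5 ug/ml poly(dI-dC); started with 200 nM TAMRA/BHQ-2 forked duplex and 2 mM ATP. Unwinding read as fluorescence (525/598 nm), two reads 2 h apart.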

[9] = target: RecQ-like DNA helicase BLM (Homo sapiens) (UniProt P54132); test: qHTS Validation Assay for Inhibitors of Bloom's syndrome helicase (BLM) (AID 2364);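 note: plate controls were DMSO vehicle for no effect and enzyme-free control for full effect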
Method in brief: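 BLM 50 nM in 25 mM Tris-HCl pH 8.0, 5 mM NaCl, 2 mM MgCl2, 1 mM DTT, 0.01% Tween-20, 2.5 ug/ml poly(dI-dC); 15 min cpd preinc, RT. Start: 200 nM forked DNA + 2 mM ATP (final). TAMRA read, 2 reads 2 h apart.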

[10] = Validation screen for small molecules that induce DNA re-replication in MCF 10A normal breast cells (AID 463097); note: 0% is about no effect; nearly all actives have a fitted effect of over 60% in size
Method in brief: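 DNA re-replication was detected as a rise in nuclei with elevated Hoechst fluorescence after a 48 hr compound exposure of MCF 10A cells at 37 C.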

[11] = Quantitative high throughput screen for delayed death inhibitors of the malarial parasite plastid, 96 hour incubation (AID 488745); note: series mostly up to about 29 µM; % is set by controls: 0 for no effect and ±100 for the full control effect; nearly all actives have a fitted effect of over 70% in size
Method in brief: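 P. falciparum carrying an integrated firefly luciferase reporter, grown in erythrocytes (2% hematocrit, 0.1% parasitemia final) in RPMI 1640/0.5% Albumax, was exposed to compound for 96 h (two generations) at 37 C, 5% CO2. Luminescence decrease indicated growth inhibition.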

[12] = Quantitative high throughput screen for delayed death inhibitors of the malarial parasite plastid, 48 hour incubation (AID 488752); note: % is set by controls: 0 for no effect and ±100 for the full control effect; nearly all actives have a fitted effect of over 65% in size
Method in brief: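 Erythrocytes infected with P. falciparum carrying an integrated firefly luciferase reporter (2% hematocrit, 0.1% parasitemia final) were exposed to compounds in RPMI 1640/0.5% Albumax for 48 h at 37 C, 5% CO2. Growth inhibition was scored as reduced luminescence.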

[13] = target: M-phase phosphoprotein 8 (Homo sapiens) (UniProt Q99549); test: qHTS Validation Assay for Inhibitors for MPP8 Chromodomain Interactions with Methylated Histone Tails (AID 488949);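 note: AlphaScreen signal from MPP8 chromodomain bound to biotinylated H3K9me3 peptide; top concentration of the series differs between compounds; % is set by controls: 0 for no effect and ±100 for the full control effect; nearly all actives have a fitted effect of over 55% in size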
Method in brief: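 Disruption of the preformed MPP8–trimethyl-H3K9 peptide complex (both 50 nM, 30 min, RT) is measured after 30 min compound exposure, using AlphaScreen proximity beads; aurintricarboxylic acid titration serves as plate control.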

[14] = target: Transient receptor potential cation channel subfamily V member 1 (Homo sapiens) (UniProt Q8NER1); test: HTS Assay for Compounds that Act as Enhancers of the Vanilloid Receptor 1 (AID 488979); note: 0% is about no effect
Method in brief: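 TRPV1-expressing cells loaded with Fluo-8 calcium dye; compounds added and calcium influx read kinetically for 3 min (agonist phase), then capsaicin at EC20 added and read 2 min more for enhancement. Fluorescence ex 480/em 520 nm.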

[15] = target: Thyrotropin receptor (Homo sapiens) (UniProt P16473); test: qHTS Assay for Antagonists of the Thyroid Stimulating Hormone Receptor (AID 488980); note: series mostly up to about 58 µM; 0% is about no effect
Method in brief: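 Cells expressing human TSHR (HEK293) are dispensed in HBSS/HEPES containing 70 uM RO 20-1724, compound is added, then TSH at EC80 (4 nM final). Antibody in lysis buffer follows, 30 minutes at room temperature before HTRF detection.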

[16] = target: Thyrotropin-releasing hormone receptor (Homo sapiens) (UniProt P34981); test: qHTS for Small Molecule Agonists and Allosteric Enhancers of Human TRH Receptor: Validation Screen for Agonists (AID 493127;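 active = calcium activation more than 3 SD above the typical response in the agonist read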;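 note: intracellular calcium rise by fluo-8 fluorescence before TRH EC20 addition; 0% is about no effect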); details: TRH receptor agonist cell assay; at 2 µM; active compounds read high
Method in brief: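 TRHR-expressing cells were plated overnight in serum-containing medium, then loaded with fluo-8 calcium dye at room temperature for 30 min–1.5 h. After a 10 s baseline, compound was pin-transferred and calcium fluorescence (ex 480/em 530) read kinetically for agonist response.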

[17] = target: Galactokinase (Homo sapiens) (UniProt P51570); test: qHTS Validation Assay for Inhibitors of Human Galactokinase (GALK) (AID 493189); note: 0% is about no effect
Method in brief: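 Compounds were pin-transferred into ATP buffer, then GALK-galactose mix was added (final 5 nM enzyme, 100 uM galactose, 35 uM ATP). After 1 h at room temperature, remaining ATP was measured luminescently.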

[18] = Validation screen for small molecules that induce DNA re-replication in SW480 colon adenocarcinoma cells (AID 504364); note: 0% is about no effect
Method in brief: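 SW480 cells seeded at 250 per well were exposed to compound or DMSO for 48 hr at 37 C, 5% CO2, then stained with Hoechst for 40 min. DNA content per nucleus was imaged (405 nm ex, 500-530 nm em).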

[19] = target: DNA dC->dU-editing enzyme APOBEC-3G (Homo sapiens) (UniProt Q9HC16); test: qHTS for inhibitors of Vif-A3G interactions: Validation (AID 588379); note: 0% is about no effect
Method in brief: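 HeLa cells stably expressing Vif and A3G-eYFP, 700 cells/well, incubated overnight at 37 deg C, then exposed to compound overnight at 37 deg C. Inhibition of Vif-mediated degradation read as increased yellow fluorescence (Ex 488/Em 500-530) by laser-scanning cytometry.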

[20] = target: Voltage-gated inwardly rectifying potassium channel KCNH2 (Homo sapiens) (UniProt Q12809); test: qHTS Assay for Small Molecule Inhibitors of the Human hERG Channel Activity (AID 588834);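 note: top concentration of the series differs between compounds; % is set by controls: 0 for no effect and ±100 for the full control effect; lower thallium flux fluorescence means stronger hERG block; nearly all actives have a fitted effect of over 50% in size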
Method in brief: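 Measured: FluxOR fluorescence after thallium stimulation in U2OS cells transduced with hERG by baculovirus. Compounds pre-incubated around 10 min; medium Opti-MEM with 2% FCS. AC50 from Hill equation.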

[21] = test system: Zika virus NS2B-NS3 protease; test: Primary screen GU AMC qHTS for Zika virus inhibitors (AID 1347154);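 note: 0% = no-inhibitor control and -100% = no-enzyme control; nearly all actives have a fitted effect of over 70% in size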
Method in brief: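 Unlinked Zika NS2B hydrophilic domain/NS3 protease domain noncovalent complex (25 nM final) in 10 mM Tris-HCl pH 8.0, 0.01% Tween 20, with AMC peptide substrate. Fluorescence (ex 340, em 450 nm) change over 15 min, room temperature; percent inhibition fitted to 4-parameter Hill equation.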

[22] = Primary qHTS for small molecule stabilizers of the endoplasmic reticulum resident proteome: Secreted ER Calcium Modulated Protein (SERCaMP) assay (AID 1508630); note: % is set by controls: 0 for no effect and ±100 for the full control effect
Method in brief: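 GLuc-SERCaMP-expressing SH-SY5Y cells, pretreated 16 h with compound, are challenged with thapsigargin to empty ER calcium stores; after 4 h, coelenterazine is added directly to the medium and luminescence is imaged.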

Sequence of Transient receptor potential cation channel subfamily V member 1 (Homo sapiens) (Q8NER1 whole entry, looked up): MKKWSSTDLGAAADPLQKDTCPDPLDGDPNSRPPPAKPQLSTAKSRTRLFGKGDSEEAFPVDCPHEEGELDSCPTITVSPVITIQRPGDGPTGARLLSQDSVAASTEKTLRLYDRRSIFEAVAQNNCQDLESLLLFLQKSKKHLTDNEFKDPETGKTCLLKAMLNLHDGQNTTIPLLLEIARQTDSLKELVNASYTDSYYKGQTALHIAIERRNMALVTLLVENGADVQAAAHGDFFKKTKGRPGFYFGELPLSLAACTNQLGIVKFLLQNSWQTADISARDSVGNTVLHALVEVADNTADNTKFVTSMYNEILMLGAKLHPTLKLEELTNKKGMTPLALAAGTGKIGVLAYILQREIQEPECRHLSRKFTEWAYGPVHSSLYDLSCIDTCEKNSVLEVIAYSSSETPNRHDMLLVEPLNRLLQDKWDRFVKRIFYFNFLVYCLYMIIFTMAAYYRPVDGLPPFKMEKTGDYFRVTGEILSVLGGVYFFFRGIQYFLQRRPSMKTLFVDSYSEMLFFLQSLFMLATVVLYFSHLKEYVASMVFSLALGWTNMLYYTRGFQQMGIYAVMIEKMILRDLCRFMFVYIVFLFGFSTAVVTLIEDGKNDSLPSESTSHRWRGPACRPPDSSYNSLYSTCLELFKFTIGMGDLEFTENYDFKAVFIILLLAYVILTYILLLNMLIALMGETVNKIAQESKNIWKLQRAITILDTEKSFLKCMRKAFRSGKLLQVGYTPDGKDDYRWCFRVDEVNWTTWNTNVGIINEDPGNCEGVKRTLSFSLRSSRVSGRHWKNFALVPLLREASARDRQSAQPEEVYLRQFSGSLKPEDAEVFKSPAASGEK
Sequence of RecQ-like DNA helicase BLM (Homo sapiens) (P54132 whole entry, looked up): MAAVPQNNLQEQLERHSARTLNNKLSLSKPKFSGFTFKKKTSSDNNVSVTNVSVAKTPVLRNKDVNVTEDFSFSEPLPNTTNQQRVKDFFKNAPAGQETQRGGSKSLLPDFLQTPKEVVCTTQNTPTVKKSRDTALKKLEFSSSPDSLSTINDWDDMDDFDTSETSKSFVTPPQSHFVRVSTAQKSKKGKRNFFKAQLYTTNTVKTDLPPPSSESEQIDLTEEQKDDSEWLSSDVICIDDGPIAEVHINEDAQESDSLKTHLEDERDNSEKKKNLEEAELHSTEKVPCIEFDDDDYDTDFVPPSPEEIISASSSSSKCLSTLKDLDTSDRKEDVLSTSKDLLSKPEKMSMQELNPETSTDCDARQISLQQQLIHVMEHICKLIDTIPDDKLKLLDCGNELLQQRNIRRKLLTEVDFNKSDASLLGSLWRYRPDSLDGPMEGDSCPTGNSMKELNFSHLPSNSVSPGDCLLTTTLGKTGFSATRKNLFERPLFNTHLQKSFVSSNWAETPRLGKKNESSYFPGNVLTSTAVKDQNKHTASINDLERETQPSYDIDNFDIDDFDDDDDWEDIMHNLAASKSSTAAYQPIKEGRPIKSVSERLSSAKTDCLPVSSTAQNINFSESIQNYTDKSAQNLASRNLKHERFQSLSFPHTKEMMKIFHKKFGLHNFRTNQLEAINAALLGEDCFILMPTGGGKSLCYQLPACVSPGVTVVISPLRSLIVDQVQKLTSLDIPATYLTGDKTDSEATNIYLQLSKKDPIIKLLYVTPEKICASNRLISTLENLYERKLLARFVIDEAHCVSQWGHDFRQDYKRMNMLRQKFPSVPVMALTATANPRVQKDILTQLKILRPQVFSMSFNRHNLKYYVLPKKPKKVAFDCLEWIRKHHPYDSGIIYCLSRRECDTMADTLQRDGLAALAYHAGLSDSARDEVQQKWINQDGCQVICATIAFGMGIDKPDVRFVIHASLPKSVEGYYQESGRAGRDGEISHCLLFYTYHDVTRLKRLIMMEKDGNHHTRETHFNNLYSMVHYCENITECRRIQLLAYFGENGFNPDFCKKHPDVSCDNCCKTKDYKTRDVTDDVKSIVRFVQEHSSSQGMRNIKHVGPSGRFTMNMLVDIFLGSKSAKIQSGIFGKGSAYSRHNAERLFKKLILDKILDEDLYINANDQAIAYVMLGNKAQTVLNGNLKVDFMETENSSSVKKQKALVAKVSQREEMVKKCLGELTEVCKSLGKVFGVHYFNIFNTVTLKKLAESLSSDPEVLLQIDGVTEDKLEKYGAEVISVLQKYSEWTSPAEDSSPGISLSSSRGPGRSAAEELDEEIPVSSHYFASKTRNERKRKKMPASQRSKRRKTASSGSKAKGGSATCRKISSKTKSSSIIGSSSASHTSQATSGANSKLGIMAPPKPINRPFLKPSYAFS
Sequence of Galactokinase (Homo sapiens) (P51570 whole entry, looked up): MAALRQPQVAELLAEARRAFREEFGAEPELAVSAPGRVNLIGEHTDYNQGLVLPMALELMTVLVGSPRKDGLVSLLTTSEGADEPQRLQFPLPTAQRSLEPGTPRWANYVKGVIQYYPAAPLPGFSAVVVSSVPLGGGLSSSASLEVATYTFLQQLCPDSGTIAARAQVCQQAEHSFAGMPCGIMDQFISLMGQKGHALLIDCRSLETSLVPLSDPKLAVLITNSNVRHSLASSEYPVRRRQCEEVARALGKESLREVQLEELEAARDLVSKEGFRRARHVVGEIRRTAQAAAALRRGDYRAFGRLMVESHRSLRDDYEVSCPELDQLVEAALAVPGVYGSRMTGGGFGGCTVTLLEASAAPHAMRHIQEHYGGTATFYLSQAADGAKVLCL
Sequence of M-phase phosphoprotein 8 (Homo sapiens) (Q99549 whole entry, looked up): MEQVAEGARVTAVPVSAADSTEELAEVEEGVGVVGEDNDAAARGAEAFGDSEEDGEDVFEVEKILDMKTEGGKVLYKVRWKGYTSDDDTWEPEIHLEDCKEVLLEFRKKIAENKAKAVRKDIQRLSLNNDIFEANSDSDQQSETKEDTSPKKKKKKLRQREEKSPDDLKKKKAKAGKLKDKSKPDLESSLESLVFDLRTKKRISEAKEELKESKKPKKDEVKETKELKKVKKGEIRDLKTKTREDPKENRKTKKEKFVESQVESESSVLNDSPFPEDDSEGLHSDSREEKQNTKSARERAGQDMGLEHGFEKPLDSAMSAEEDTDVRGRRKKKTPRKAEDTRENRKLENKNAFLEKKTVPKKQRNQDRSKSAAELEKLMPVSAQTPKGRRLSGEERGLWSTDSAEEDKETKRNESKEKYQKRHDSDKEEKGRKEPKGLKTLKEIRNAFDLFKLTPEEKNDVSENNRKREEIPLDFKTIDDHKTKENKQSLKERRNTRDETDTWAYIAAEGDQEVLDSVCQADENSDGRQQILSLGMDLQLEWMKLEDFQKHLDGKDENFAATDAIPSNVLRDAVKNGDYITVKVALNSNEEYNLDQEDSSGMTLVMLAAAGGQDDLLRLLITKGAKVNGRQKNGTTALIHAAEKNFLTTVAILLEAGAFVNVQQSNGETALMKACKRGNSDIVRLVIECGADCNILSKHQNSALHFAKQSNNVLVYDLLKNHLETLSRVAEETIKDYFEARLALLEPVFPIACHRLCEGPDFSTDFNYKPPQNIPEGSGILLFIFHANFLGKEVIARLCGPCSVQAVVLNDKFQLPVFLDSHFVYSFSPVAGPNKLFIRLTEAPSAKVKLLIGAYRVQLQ
Sequence of ATP-dependent DNA helicase Q1 (Homo sapiens) (P46063 whole entry, looked up): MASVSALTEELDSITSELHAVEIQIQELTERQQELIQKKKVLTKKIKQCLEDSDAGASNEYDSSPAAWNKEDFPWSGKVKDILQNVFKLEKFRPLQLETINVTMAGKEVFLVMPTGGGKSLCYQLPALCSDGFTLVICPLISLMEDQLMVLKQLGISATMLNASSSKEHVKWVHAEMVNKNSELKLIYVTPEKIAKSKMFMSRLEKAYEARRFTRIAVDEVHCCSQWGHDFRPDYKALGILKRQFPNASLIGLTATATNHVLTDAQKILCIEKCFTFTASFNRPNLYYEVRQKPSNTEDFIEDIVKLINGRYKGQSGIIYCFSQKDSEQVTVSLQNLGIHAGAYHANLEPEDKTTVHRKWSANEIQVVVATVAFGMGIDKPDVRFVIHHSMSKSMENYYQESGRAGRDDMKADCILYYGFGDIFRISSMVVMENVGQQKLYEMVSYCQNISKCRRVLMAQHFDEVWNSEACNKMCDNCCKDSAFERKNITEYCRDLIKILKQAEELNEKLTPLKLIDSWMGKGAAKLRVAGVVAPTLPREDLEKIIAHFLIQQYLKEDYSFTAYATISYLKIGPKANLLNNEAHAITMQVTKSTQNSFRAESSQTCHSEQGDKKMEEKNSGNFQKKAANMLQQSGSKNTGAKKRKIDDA
Sequence of Thyrotropin-releasing hormone receptor (Homo sapiens) (P34981 whole entry, looked up): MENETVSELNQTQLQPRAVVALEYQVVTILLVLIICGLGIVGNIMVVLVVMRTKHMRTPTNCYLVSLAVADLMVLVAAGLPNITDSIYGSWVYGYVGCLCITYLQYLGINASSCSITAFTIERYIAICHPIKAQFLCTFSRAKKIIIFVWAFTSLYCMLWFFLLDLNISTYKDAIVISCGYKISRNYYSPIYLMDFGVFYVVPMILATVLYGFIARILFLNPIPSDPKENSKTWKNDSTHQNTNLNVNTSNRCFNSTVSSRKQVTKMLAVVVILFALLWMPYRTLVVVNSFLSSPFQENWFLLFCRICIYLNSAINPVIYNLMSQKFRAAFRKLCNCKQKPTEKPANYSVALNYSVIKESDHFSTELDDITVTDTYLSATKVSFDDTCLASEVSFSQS
Sequence of DNA dC->dU-editing enzyme APOBEC-3G (Homo sapiens) (Q9HC16 whole entry, looked up): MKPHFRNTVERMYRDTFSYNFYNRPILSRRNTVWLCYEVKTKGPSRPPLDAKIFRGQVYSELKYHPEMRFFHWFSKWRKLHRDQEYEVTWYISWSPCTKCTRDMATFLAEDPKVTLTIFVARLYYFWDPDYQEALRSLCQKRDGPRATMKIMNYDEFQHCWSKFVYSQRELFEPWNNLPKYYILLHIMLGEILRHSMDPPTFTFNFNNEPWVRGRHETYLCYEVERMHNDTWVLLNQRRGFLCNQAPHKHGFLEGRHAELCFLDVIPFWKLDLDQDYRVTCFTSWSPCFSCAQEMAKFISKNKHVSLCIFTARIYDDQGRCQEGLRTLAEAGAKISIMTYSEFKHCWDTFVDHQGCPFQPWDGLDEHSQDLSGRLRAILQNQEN

CC(N)=NCc1cccc(CN)c1
inactive: Potency [1] | Potency [2] | Potency [3] | Potency [4] | Potency [5] | Potency [6] | outcome [7] | Potency [8] | Potency [9] | Potency [10] | Potency [11] | Potency [12] | Potency [13] | outcome [14] | outcome [15] | activation [16] -0.25% | outcome [17] | outcome [18] | Potency [19] | Potency [20] | Potency [21] | Potency [22]
